# Screens deposited in PubChem by National Center for Advancing Translational Sciences (NCATS).
# HT1080-NT tox = kills 2HG-producing HT-1080-NT fibrosarcoma cells | HT-1080-NT fibrosarcoma viability, CellTiter-Glo ATP luminescence, 48 h | Potency, µM (titrated, usually from 46.1 µM), usual class: cytotoxic | 360,000 compounds, 1.6% hits;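 further: NT is the 2HG producing partner of a matched IDH1 knockdown line; nearly all actives have a fitted effect of over 55% in size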
#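 Fibrosarcoma NT cells, 750 per well in 5% FBS RPMI, were exposed to compound for 48 hours. Viability: CellTiter-Glo luminescence.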
# HT1080 IDH1KD tx = toxicity to HT-1080 IDH1 knockdown cells (counter line); Potency, µM (top dose mostly 46.1 µM), actives largely listed as cytotoxic; AID 686971; HT-1080 IDH1 knockdown viability, ATP luminescence, 48 h; 360,000 compounds, 2% hits
#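 CellTiter-Glo luminescence after 48 h compound exposure at 37 degrees C of IDH1-knockdown HT-1080 cells in 5% FBS RPMI. %Activity scaled between DMSO wells and cell-free media wells, with curves fitted and assigned curve classes.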
# ALOX12 inh = inhibitors of human 12S-lipoxygenase ALOX12; P18054; purified 12hLO, xylenol orange hydroperoxide absorbance; Potency, µM (highest dose often 108 µM), actives largely listed as inhibitors; 580,000 compounds, 1.1% hits
# Target sequence (P18054 whole entry, looked up): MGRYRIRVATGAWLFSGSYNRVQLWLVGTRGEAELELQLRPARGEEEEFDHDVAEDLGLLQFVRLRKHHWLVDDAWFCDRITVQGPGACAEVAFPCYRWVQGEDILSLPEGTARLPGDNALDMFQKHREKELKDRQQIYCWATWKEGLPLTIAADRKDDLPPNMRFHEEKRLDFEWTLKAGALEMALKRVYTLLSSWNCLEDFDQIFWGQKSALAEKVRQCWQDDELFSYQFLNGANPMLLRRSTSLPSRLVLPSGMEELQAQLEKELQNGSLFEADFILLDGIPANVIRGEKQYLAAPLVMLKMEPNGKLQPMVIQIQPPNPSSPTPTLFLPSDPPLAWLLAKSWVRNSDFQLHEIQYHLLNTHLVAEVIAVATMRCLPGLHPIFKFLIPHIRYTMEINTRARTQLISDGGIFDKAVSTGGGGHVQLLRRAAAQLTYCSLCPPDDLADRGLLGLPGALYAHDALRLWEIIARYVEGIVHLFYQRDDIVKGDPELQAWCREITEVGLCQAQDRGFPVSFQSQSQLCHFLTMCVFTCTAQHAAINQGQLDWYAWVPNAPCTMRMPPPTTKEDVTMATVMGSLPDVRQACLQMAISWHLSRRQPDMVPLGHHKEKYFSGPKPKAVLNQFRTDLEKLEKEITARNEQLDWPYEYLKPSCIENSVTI
#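 Hydroperoxide product was detected by ferrous iron/xylenol orange as the 573 to 405 nm absorbance ratio. Arachidonic acid at 40 uM (final) was turned over for 30 min at room temperature by 150 nM human 12hLO, pH 7.0 Hepes buffer, after 15 min compound preincubation.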
# TDP1 cell noCPT = qHTS for Inhibitors of human tyrosyl-DNA phosphodiesterase 1 (TDP1): qHTS in cells in absence of CPT | DT40 Tdp1-/- hTDP1 cells, no CPT, ATP luminescence, 48 h | Potency, µM (doses to about 46.2 µM), hits mostly inhibitors | 420,000 compounds, 15% hits | AID 686978, 2013; further: nearly all actives have a fitted effect of over 55% in size
#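 A cellular qHTS used chicken DT40 cells lacking endogenous Tdp1 but carrying stably transfected human TDP1. Compounds were applied without camptothecin, and cell growth kinetics were judged by ATP-dependent luminescence after ≥48 hr.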
# TDP1 cell CPT = growth inhibition of DT40 Tdp1-/-;hTDP1 cells with camptothecin (screen for TDP1 inhibitors); chicken DT40 Tdp1-/-;hTDP1 cells + 20 nM CPT, ATP luminescence, 48 h; Potency, µM (titrated, usually from 46.2 µM), most hits filed as inhibitors; 420,000 compounds, 12% hits; further: nearly all actives have a fitted effect of over 55% in size
#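 Chicken DT40 Tdp1-/- cells complemented with human TDP1, 400 cells/well, exposed to compounds plus 20 nM camptothecin for at least 48 h at 37 C; viability read as ATP content by CellTiter-Glo luminescence.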
# IL-1B inflam inh = inhibitors of inflammasome signaling (IL-1 beta secretion); THP-1 LPS/ATP IL-1B secretion, AlphaLISA, 16 h; hits give low values; activity change, % at 57.5 µM; 360,000 compounds, 4.7% hits; AID 743279; in the data active means activity change below about -50%; inconclusive means mostly about -30% to -49%
#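 Secreted IL-1B measured by AlphaLISA bead assay after 16 h compound exposure of THP-1 cells; compounds (final up to 57.5 uM) added 1 h before LPS (250 ng/mL) and ATP (1.25 mM) stimulation; lower signal means less secretion.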
# Hits are given with their value; n = inactive; u = inconclusive; x = not tested or not shown; ! = a repeat was not active; [ ] = dose if it differs, or a comment. This is one part of a sample in which hits are shown more often than they occur. Unless noted, the call rests on the fitted dose curve; in most records, active means well fitted curve in the direction sought with a large enough effect; inconclusive means small, poorly fitted or top-dose-only effect, or another doubt; inactive means no such curve, though single readings can be large; an effect the other way counts as inactive or inconclusive.
SMILES,HT1080-NT tox,HT1080 IDH1KD tx,ALOX12 inh,TDP1 cell noCPT,TDP1 cell CPT,IL-1B inflam inh
O=c1c2ccccc2nc(Cc2ccccc2)n1-c1ccccc1O,n,n,n,n,n,n
Cc1ccc2c(c1Cl)NC(C(=O)O)C1CC(Sc3ccccc3[N+](=O)[O-])C(Cl)C21 (stereo not drawn),n,n,x,n,n,n
CC(C)c1ccc(-n2c(O)c(/C=N/NC(=O)c3ccccc3O)c(=O)[nH]c2=S)cc1,n,n,40µM,n,n,n
C[C@@]12OC(=O)[C@]1([C@@H](O)[C@@H]1C=CCCC1)NC(=O)[C@H]2CCCl,x,x,n,x,x,x
COC(=O)C1=C(c2ccc(Cl)c(C(F)(F)F)c2)C[C@@H]2CC[C@H]1N2C(=O)NCCOc1ccc(OC)cc1,u,u,x,u,u,-63.0
CN(C)C(=O)Oc1ccc(OC(=O)N(C)C)cc1,n,n,n,n,n,n
COc1cc2c(cc1Oc1ccccc1)NC(=O)C21CCN(Cc2nccn2C)CC1,x,x,n,x,x,x
c1ccc(P(c2ccccc2)c2ccccn2)cc1,u,n,u,5.2µM,5.2µM,n
Cc1ccc(-n2c(-c3cccs3)nc3ccccc3c2=O)cc1,n,n,n,12µM,9.2µM,n
O=C1N(Cc2ccccn2)C[C@H]2CN(Cc3cccnc3)CCN12,x,x,n,x,x,x
COC1CC(OC2CCC3(C)C(CC[C@@H]4[C@@H]3CCC3(C)C(C5=CC(=O)OC5)C(OC(C)=O)CC43O)C2)OC(C)C1O (stereo partly drawn),x,x,n,x,x,x
COc1cc2c(cc1OCc1ccc(Cl)cc1)N(Cc1ccccc1)CC21CCN(C(C)=O)CC1,x,x,32µM,x,x,x
COP(=O)(OC)C1(O)C(=O)Nc2ccc(Br)cc21 (stereo not drawn),n,n,n,u,16µM,n
CN(C(=O)Oc1ccc([N+](=O)[O-])cc1)c1ccccc1,n,n,n,n,n,-56
CCN1CCN(C(=O)Cc2ccc(Nc3ncc(F)c(Nc4ccc(C(=O)Nc5ccccc5Cl)cc4)n3)cc2)CC1,x,x,3.9µM,x,x,x
Cc1ccc(CNC(=O)c2ccc(CSc3nc4ccncc4n3Cc3ccc(C)cc3)cc2)cc1,x,x,n,8.2µM,5.2µM,x
Cc1[nH]c2ccc(C34CC5CC(CC(C5)C3)C4)cc2c1CCN,x,x,32µM,x,x,x
CNC(=O)N1N=C(c2ccc(N)cc2)c2cc3c(cc2CC1C)OCO3 (stereo not drawn),x,x,n,x,x,x
Cc1ccc(-n2nc3c(=O)n(CC(=O)Nc4ccccc4F)nc(C)c3c2C)c(C)c1,x,x,u,18µM,u,x
COc1ccccc1C(=O)Nc1ccc2nc(SCC(=O)N(C)c3ccccc3)sc2c1,x,x,n,12µM,18µM,x
C[C@H]1C[C@@H]2[C@H]([C@@H](O)C[C@@]3(C)[C@H]2CC[C@]3(O)C(=O)COC(=O)CCC(=O)O)[C@@]2(C)C=CC(=O)C=C12,x,x,x,n,u,x
Ic1ccccc1CN[C@@H]1C2CCN(CC2)[C@@H]1C(c1ccccc1)c1ccccc1,18µM,21µM,u,6.5µM,12µM,-50
COC(=O)C1=C(c2ccc(Cl)c(C(F)(F)F)c2)C[C@@H]2CC[C@H]1N2C(=O)NCC1CC1,n,n,n,18.4µM,14.6µM,n
Cc1ccccc1C(=O)Nc1ccc2nc(SCC(=O)N(C)c3ccccc3)sc2c1,x,x,n,15µM,u,x
C=C1CC[C@@]2(O)[C@H]3Cc4ccc(O)c5c4[C@@]2(CCN3CC2CC2)[C@H]1O5,n,n,x,n,n,n
SMILES,HT1080-NT tox,HT1080 IDH1KD tx,ALOX12 inh,TDP1 cell noCPT,TDP1 cell CPT,IL-1B inflam inh
COc1ccc(C(=O)c2c(C)n(CCN3CCOCC3)c3ccccc23)cc1,x,x,u,24µM,u,x
CC(C)c1ccc(N2C(=O)NC(=O)/C(=C/C=C/c3ccco3)C2=O)cc1,n,u,45µM,4.6µM,5.2µM,u
COc1cc(C[C@@H](C)N)c(OC)cc1I,n,n,n,u,u,-64
COc1cc2c(cc1OC)[C@@H]1C(=O)c3ccc4c(c3OC1CO2)CC(C(C)C)O4 (stereo partly drawn),x,x,x,0.082µM,0.065µM,x
CN1Cc2ccccc2-n2ccnc2C12CCN(C(=O)Cc1cccs1)CC2,x,x,n,x,x,x
O=C1NC(=O)N(c2ccccc2)C(=O)/C1=C\C=C\c1ccccc1,u,5.2µM,25µM,2.6µM,2.1µM,-98
COC(=O)C1=C(c2ccc(-c3ccccc3)c(F)c2)C[C@@H]2CC[C@H]1N2C(=O)NCc1cc(C)oc1C(F)(F)F,n,n,u,14.6µM,u,n
Cc1[nH]c2c(C(C)C)cccc2c1CCN,x,x,n,x,x,x
Oc1ccc2c3c1OC1c4[nH]c5ccccc5c4C[C@@]4(O)C(C2)N(CC2CC2)CC[C@]314 (stereo partly drawn),u,u,n,u,u,-64
Cc1cc(C)cc(N2C(=O)NC(=O)/C(=C\C=C\c3ccco3)C2=O)c1,u,u,u,5.8µM,5.2µM,-86
O=c1c2ccccc2cnn1Cc1n[nH]c(=S)n1C1CC2CCC1C2 (stereo not drawn),n,n,u,18µM,u,n
CC1(C)C2C[C@@H](O)[C@]3(C)C(CC[C@@]4(C)[C@H](c5ccoc5)C[C@H]5O[C@]543)[C@@]2(C)[C@@H](O)C[C@H]1O (stereo partly drawn),x,x,n,n[9.04 µM],n[9.04 µM],x
CSCC[C@@H](NC(=O)[C@@H](Cc1ccccc1)NC(=O)CNC(=O)CNC(=O)[C@@H](N)Cc1ccc(O)cc1)C(=O)O,x,x,n,x,x,x
C[C@H]1O[C@@H](O[C@H]2[C@@H](O)C[C@H](O[C@H]3[C@@H](O)C[C@H](O[C@H]4CC[C@@]5(C)[C@H](CC[C@@H]6[C@@H]5CC[C@]5(C)[C@@H](C7=CC(=O)OC7)CC[C@]65O)C4)O[C@@H]3C)O[C@@H]2C)C[C@H](O)[C@@H]1O,0.21µM,0.15µM,x,0.3µM,0.3µM,-76
O=c1c2ccccc2nc(Cc2ccccc2)n1-c1ccccc1,n,n,n,15µM,u,n
O=c1c2ccccc2nc(-c2ccco2)n1-c1ccc(Br)cc1,n,n,n,16µM,12µM,n
CN1CCN(c2ccccc2NC(=O)c2ccc(-c3ccc(Cl)c(Cl)c3)o2)CC1,n,n,u,u,18µM,-78
Cc1ccc(-c2nc3c(=O)n(C)c(=O)nc-3n(C)n2)cc1,x,x,x,0.501µM,0.631µM,x
Cn1nccc1C(=O)N1[C@H]2CC[C@@H]1c1cnc(-c3ccc(F)cc3)nc1C2,x,x,n,x,x,x
CCOc1ccc(C(=O)Nc2ccc3nc(SCC(=O)N4CCCC4)sc3c2)cc1,x,x,n,u,u,x
CN(C)C(=O)[C@H]1CN2CCC1C[C@@H]2Cn1cc(-c2cccc(N)c2)nn1 (stereo partly drawn),x,x,n,x,x,x
CCOc1ccc(N2C(=O)/C(=C/c3ccco3)C(=O)NC2=S)cc1,n,n,x,n,n,n
CCCCCn1c(=O)c(C(=O)Nc2ccccc2)c(O)c2ccccc21,n,n,n,5.2µM,4.1µM,n
COc1ccc(NC(=O)CN(C)C(=O)CSC(c2ccccc2)c2ccccc2)cc1,n,n,u,u,n,n
CCOc1ccc(-c2cn3c(n2)sc2cc(C(=O)N4CCCC(C)C4)ccc23)cc1 (stereo not drawn),x,x,n,6.5µM,10µM,x
Cc1cccc(C)c1OCC(=O)Nc1ccc(Cl)cc1C(=O)c1ccccc1,x,x,n,n,n,x
CN1CCc2cc3c(c4c2C1Cc1ccccc1-4)OCO3 (stereo not drawn),n,n,n,n,n,-54
Cc1ccc(-c2nc3ccccc3c(=O)n2-c2ccc(O)cc2)cc1,n,n,n,4.1µM,2.6µM,n
COc1cc2c(cc1OCc1ccccc1)N(C(=O)CC(C)C)CC21CCN(C)CC1,x,x,n,x,x,x
